Screening data (PubChem BioAssay)
D3 ag – qHTS of D3 Dopamine Receptor Agonist: qHTS. D(3) dopamine receptor (Homo sapiens), P35462. D3R DiscoveRx beta-arrestin cells, luminescence, 90 min. max activation, %. hit rate 0.58% among 410,000. AID 652048, 2013; in the data active = max activation above about 30%
Target sequence (P35462 whole entry, looked up): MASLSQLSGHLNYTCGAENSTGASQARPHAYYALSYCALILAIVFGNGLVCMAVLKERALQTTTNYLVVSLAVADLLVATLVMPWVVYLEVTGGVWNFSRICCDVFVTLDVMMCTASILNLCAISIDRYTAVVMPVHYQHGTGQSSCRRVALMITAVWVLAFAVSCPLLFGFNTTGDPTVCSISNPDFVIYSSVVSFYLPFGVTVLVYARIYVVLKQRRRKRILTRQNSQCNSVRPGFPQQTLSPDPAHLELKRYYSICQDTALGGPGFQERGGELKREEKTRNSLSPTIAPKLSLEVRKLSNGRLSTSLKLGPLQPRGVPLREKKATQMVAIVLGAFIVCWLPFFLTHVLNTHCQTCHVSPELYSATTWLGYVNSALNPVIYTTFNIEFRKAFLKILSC
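Cells at 1500/well, incubated overnight, then treated with pinned compounds (dopamine as control) for 90 min at 37 degrees C. DiscoveRx reagent added for 30 - 60 minutes at room temperature; luminescence read.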
DRD3 antagonist – qHTS of D3 Dopamine Receptor Antagonist: qHTS; D(3) dopamine receptor (Homo sapiens), P35462; D3R cells, DiscoveRx beta-arrestin luminescence, antagonist mode; hits give low values; max response, negative = inhibition, %; hit rate 2.5% among 360,000; in the data active = max response below about -50%; inconclusive = no clear call, values can overlap the other calls
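Cells plated overnight at 1500 cells/well, then exposed to library compounds with dopamine controls for 90 minutes at 37 degrees C. DiscoveRx reagent added for 30–60 minutes at room temperature; luminescence read, quantitative HTS format.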
GLP-1R inv ag – qHTS of GLP-1 Receptor Inverse Agonists (Inhibition Mode). HEK293 GLP-1R CRE-luciferase, luminescence, 24 h; GLP-1R form is constitutively active. Potency, µM (series often up to 38.3 µM), actives largely listed as inhibitors. hit rate 1.6% among 410,000. AID 624417, 2012; note: nearly all actives have a fitted effect of over 55% in size
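Inverse agonism was detected as reduced cAMP-driven luciferase luminescence after 24 h compound treatment. The cells were HEK293 clones expressing constitutively active human GLP-1R with the reporter. Reporter-only and GPR119 cell lines served as counterscreen controls.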
GLP1R ag – qHTS of GLP-1 Receptor Agonists. hit rate 0.007% among 380,000. HEK293 GLP-1R CRE-luciferase, luminescence, 4-6 h; cells express a hypersensitive GLP-1R form. Glucagon-like peptide 1 receptor (Homo sapiens), P43220. Potency, µM (highest dose often 45.6 µM), hits mostly activators
Large screens that a line does not name were inactive. An excerpt weighted towards active compounds, which were near 4.3% of everything screened. Unless noted, calls come from the whole dose curve; as a rule, active = well fitted curve in the direction sought with a large enough effect; inconclusive = small, poorly fitted or top-dose-only effect, or another doubt; inactive = no such curve, though single readings can be large; an effect the other way counts as inactive or inconclusive.

CC(C)Nc1cccnc1N1CCN(C(=O)c2cc3cc(NS(C)(=O)=O)ccc3[nH]2)CC1	none (no result: DRD3 antagonist, GLP-1R inv ag)
COc1ccccc1N1CCN(CCCNC(=O)Nc2ccccc2C)CC1	none
COc1cc(O)ccc1-c1nc2cc(C)ccn2c1Nc1ccccc1C	GLP-1R inv ag 10µM (no result: DRD3 antagonist, GLP1R ag)
CCC[C@@H](CN1CCC[C@H]1CN1C(N)=NC[C@@H]1Cc1ccccc1)N1C[C@@H]([C@H](C)CC)N(CCc2ccc(Cl)c(Cl)c2)C1=N	DRD3 antagonist -63.6
COc1ccc(N/C(=N\c2nc(C)cc(C)n2)NC(=O)C(C)C)cc1OC	DRD3 antagonist -65.2
CCc1ccccc1NC(=O)CCNS(=O)(=O)c1ccc2c(c1)CCN2C(=O)C1CC1	none (no result: DRD3 antagonist)
O=C(NCCN1CCC(n2c(=O)[nH]c3ccccc32)CC1)c1ccc(Cl)c(Cl)c1	DRD3 antagonist -85, GLP-1R inv ag inconclusive
CC(C)(S)C(=O)NC(CS)C(=O)O (configuration not stated)	none (no result: D3 ag, DRD3 antagonist, GLP-1R inv ag)
O=C(NCCN1CCN(c2cccc(Cl)c2)CC1)C1CCCN(S(=O)(=O)c2cnc[nH]2)C1 (configuration not stated)	DRD3 antagonist -86
C=CCc1ccc(OCC(O)CN2CCC(Cc3ccccc3)CC2)c(OC)c1 (configuration not stated)	GLP-1R inv ag inconclusive
COc1cccc(NC(=O)COC(=O)c2ccccc2F)c1	none
Cc1ccsc1/C=N\NC(=O)c1cc(C(C)(C)C)[nH]n1	DRD3 antagonist -67
O=C(CSc1nc2ccccc2c(=O)n1CC1CCCCC1)N1CCOCC1	none
COc1cc2c(-c3ccc4cc[nH]c4c3)c(-c3ccsc3)oc(=O)c2cc1OC	D3 ag 51.7
CCOc1ccc(NC(=S)N2CCC(c3ccc(C)cc3)C2)cc1 (configuration not stated)	GLP-1R inv ag 10µM
Cc1ccc(NC(=S)/C(=C(\[O-])c2ccc(Cl)s2)[n+]2cccc(CO)c2)cc1C	GLP-1R inv ag inconclusive
O=C(C1CCN(Cc2ccc(F)cc2)CC1)N1CCN(C/C=C/c2ccccc2)CC1	DRD3 antagonist -77.2, GLP-1R inv ag inconclusive
CC(C)OCCCN1CC(=O)N2C(c3cccc([N+](=O)[O-])c3)c3[nH]c4ccccc4c3C[C@H]2C1=O (some centres not stated)	GLP-1R inv ag inconclusive
CCN(CC)CCNc1nc(-n2nc(C)cc2C)nc2sc3c(c12)CC(C)(C)OC3	GLP-1R inv ag 4.5µM
Cc1ccc(-c2nc3c(C)cc(Br)cn3c2Cc2cccc(F)c2)cc1	DRD3 antagonist -57
Cc1ccc(S(=O)(=O)N2CCCCC2C(=O)N2CCN(Cc3ccccc3)CC2)cc1 (configuration not stated)	DRD3 antagonist -52
COc1ccc(C(=O)Nc2ccc(OCC(F)(F)C(F)F)c(C(F)(F)F)c2)cc1OC	GLP-1R inv ag 3.98µM
Cc1ccc(-c2noc(CCC(=O)Nc3ccc(C)cn3)n2)cc1	DRD3 antagonist -73
N#Cc1ccc(OCC(O)CN2CCN(C(c3ccccc3)c3ccccc3)CC2)cc1 (configuration not stated)	DRD3 antagonist -54, GLP-1R inv ag 7.1µM
COc1ccc(CCNC(=O)c2cc(-c3ccccc3)nc3ccccc23)cc1OC	none (no result: DRD3 antagonist)
Cc1cc(C)c2sc(N(CCN(C)C)C(=O)c3c(F)cccc3F)nc2c1	GLP-1R inv ag 7.08µM
CN1C(=O)Cc2cc(S(=O)(=O)CCC(=O)N3CCN(c4ccc(Cl)cc4)CC3)ccc21	none (no result: DRD3 antagonist, GLP1R ag)
COc1cc(N[C@@H](C)CCCN)c2ncccc2c1	none (no result: D3 ag, DRD3 antagonist, GLP-1R inv ag)
Cc1ccc(CNC(=O)CN2CCCC(C)C2)cc1 (configuration not stated)	DRD3 antagonist -71.5
COc1cc2c(cc1OC)[C@@H]1Cc3ccc(OC)c(OC)c3CN1CC2	DRD3 antagonist -99
OC(C#CCN1CCCCCC1)(c1ccccc1)c1cccnc1 (configuration not stated)	DRD3 antagonist -64.0
CCOC(=O)C1(Cc2ccc(OC)cc2)CCN(C(=O)c2ccoc2C)CC1	GLP-1R inv ag inconclusive
O=C(CSc1ccc(Cl)cc1)NC1CCCC1	none
CCN1CCN(C(=O)c2cnn(-c3ccc(F)cc3)c2-n2cccc2)CC1	none (no result: DRD3 antagonist)
Cc1cccc(N2CCN(C(=O)c3cnn(-c4ccc(F)cc4F)c3C3CCN(C(=O)OC(C)(C)C)CC3)CC2)c1C	none (no result: DRD3 antagonist, GLP1R ag)
Cc1cccc(CN2CCC(C(=O)Nc3cccc(-c4cccc(F)c4)c3)CC2)n1	GLP-1R inv ag 10µM
CC(=O)c1ccc(-c2cccc([C@H]3[C@@H]4C=CC[C@@H](C)[C@@H]4C(=O)N3Cc3ccccc3)c2)cc1	GLP-1R inv ag 10µM
Cc1oc2ncn(C)c(=O)c2c1C(=O)Nc1ccccn1	none (no result: DRD3 antagonist)
CC(C)CNC(=S)NC1CC2CCCC(C1)N2Cc1cccs1 (configuration not stated)	DRD3 antagonist -76.0
CCc1ccc(Cc2cnc(NC(=O)c3ccc4c(c3)CC(c3ccccc3)OC4=O)s2)cc1 (configuration not stated)	none (no result: DRD3 antagonist, GLP1R ag)
CCOc1ccc(N/C(SC)=C(/C#N)C(N)=O)cc1	DRD3 antagonist -53.3
CCN(CC)CC1C(=O)N(c2ccc(OC)cc2)C1c1ccccc1 (configuration not stated)	GLP-1R inv ag 10µM
Cc1ccc(C)c(NC(=O)c2cc(S(=O)(=O)N3CCN(c4cccc(Cl)c4)CC3)ccc2F)c1	none (no result: DRD3 antagonist, GLP1R ag)
O=C(Cn1cc(SCc2ccc(C(F)(F)F)cc2)c2ccccc21)N1CCCCCC1	GLP-1R inv ag 7.08µM (no result: DRD3 antagonist, GLP1R ag)
O=C(O)c1cccc(NC(=O)c2ccccc2NC(=O)c2cccc([N+](=O)[O-])c2)c1	none
Cc1c(NC(=O)CSc2nc3ccccc3[nH]2)c(=O)n(-c2ccccc2)n1C	DRD3 antagonist -77.8
Cc1ccc(C(=O)C2CCN(CC(=O)Nc3ccccc3C)CC2)cc1	DRD3 antagonist inconclusive, GLP-1R inv ag inconclusive
O=C(O)c1ccc(/C=C2/SC(=S)N(Cc3ccccc3)C2=O)cc1	none
Cc1ccc(C2NC(=O)NC3=C2CCc2ccccc23)cc1 (configuration not stated)	DRD3 antagonist -86
COC(=O)c1cc(COc2ccc3oc(C)c(C(=O)OC)c3c2)c(C)o1	D3 ag 76
COc1ccc(C2CC(c3cccs3)=NN2C(=O)CSc2nc3ccccc3s2)cc1 (configuration not stated)	GLP-1R inv ag inconclusive
O=C(NCCN1C(=O)S/C(=C\c2ccccc2F)C1=O)C1=COCCO1	GLP-1R inv ag 1µM
CN1CCc2c(sc(/N=C/c3cc(C(C)(C)C)ccc3O)c2C#N)C1	DRD3 antagonist -54.1
Cc1ccc(N2CCN(S(=O)(=O)c3ccc(F)c(C(=O)Nc4ccc(Cl)cc4Cl)c3)CC2C)cc1 (configuration not stated)	none (no result: DRD3 antagonist, GLP1R ag)
COc1ccc(N2CCN(CCCNC(=O)Nc3ccccc3Cl)CC2)cc1	none (no result: DRD3 antagonist)
COc1ccc(CNC(C)CCc2ccccc2)cc1 (configuration not stated)	DRD3 antagonist -55
O=C1c2cc([N+](=O)[O-])cc3cc([N+](=O)[O-])cc(c23)C(=O)N1c1ccccn1	DRD3 antagonist -76
